Screening results: PubChem, National Center for Advancing Translational Sciences (NCATS)
Only some compounds are listed: those with a hit (about 2.9% of all), similar ones and a draw of the others.
LDHA inh: blocks human lactate dehydrogenase A; P00338; purified LDHA, NADH/diaphorase-resazurin fluorescence; stronger effect = lower value; activity change, % (values are at about 110 or 230 µM); 480,000 compounds, 0.15% hits; in the data active means activity change below about -30%; inconclusive means mostly about -25% to -30%;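 further: plate controls were DMSO wells for no effect and wells without enzyme for full effect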
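Human LDH5 (2 nM) was incubated with 0.06 mM NADH and 0.2 mM pyruvate for 5 min at room temperature in Tris pH 7.4. Remaining NADH was coupled through diaphorase/resazurin, and resorufin fluorescence was read at 0 and 20 min.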
p53 reactivation: restores transcriptional activity of mutant p53. H1299 p53-A138V BP100-luciferase reporter, luminescence, 24 h. Potency, µM (titrated, usually from 92.2 µM), inactives show at the highest dose activity change, positive = activation, most hits filed as activators. 320,000 compounds, 0.063% hits; further: potency means the concentration at half of the fitted maximal effect; % of control where 0% means no effect; nearly all actives have a fitted effect of over 45% in size
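H1299 (p53-null), stable ts p53-A138V + BP100-Luc; 1000 cells/well, Opti-MEM/10% FBS; cpd 4 pt, 1:5; 24 h, 37 deg C, 5% CO2; detection reagent 10 min RT; luminescence.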
ClpP mod: qHTS Assay for Activators of ClpP. ATP-dependent Clp protease proteolytic subunit (Bacillus subtilis (strain 168)), P80244. AID 651965, 2013. 340,000 compounds, 1.9% hits. purified B. subtilis ClpP, FRET peptide cleavage, 20 min. Potency, µM (titrated, usually from 57.5 µM), without a hit: at the top dose activity change, negative = active; active means well fitted falling curve with a large enough effect; inconclusive means small, poorly fitted or top-dose-only effect; inactive means no such curve, though single readings can be large or run the other way; further: potency means the concentration at half of the fitted maximal effect; the source files actives as falling curves though it sought activators and does not explain the sign; nearly all actives have a fitted effect of over 65% in size
Target sequence (P80244 whole entry, looked up): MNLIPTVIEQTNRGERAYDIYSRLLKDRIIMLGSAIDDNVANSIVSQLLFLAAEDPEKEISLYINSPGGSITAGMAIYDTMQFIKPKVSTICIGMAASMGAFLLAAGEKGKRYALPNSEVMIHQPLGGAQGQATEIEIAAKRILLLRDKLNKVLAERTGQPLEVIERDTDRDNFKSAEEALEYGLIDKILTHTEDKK
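FRET quenching reversal measured ClpP activation: 10 microg/mL B. subtilis ClpP at pH 8 with the FRET-FV decapeptide, read at 430 nm after 320 nm excitation. The 20-min minus 0-min signal was scaled between DMSO/no-enzyme wells and ADEP (5.8 microM final).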
GLP-1R agonist: agonists of human GLP-1 receptor. P43220. HEK293 GLP-1R CRE-luciferase, luminescence, 4-6 h; cells express a hypersensitive GLP-1R form. Potency, µM (top dose mostly 45.6 µM), for the others: at the highest dose activation, hits mostly activators. 380,000 compounds, 0.007% hits; further: potency means the concentration at half of the fitted maximal effect; % of control where 0% means no effect
Target sequence (P43220 whole entry, looked up): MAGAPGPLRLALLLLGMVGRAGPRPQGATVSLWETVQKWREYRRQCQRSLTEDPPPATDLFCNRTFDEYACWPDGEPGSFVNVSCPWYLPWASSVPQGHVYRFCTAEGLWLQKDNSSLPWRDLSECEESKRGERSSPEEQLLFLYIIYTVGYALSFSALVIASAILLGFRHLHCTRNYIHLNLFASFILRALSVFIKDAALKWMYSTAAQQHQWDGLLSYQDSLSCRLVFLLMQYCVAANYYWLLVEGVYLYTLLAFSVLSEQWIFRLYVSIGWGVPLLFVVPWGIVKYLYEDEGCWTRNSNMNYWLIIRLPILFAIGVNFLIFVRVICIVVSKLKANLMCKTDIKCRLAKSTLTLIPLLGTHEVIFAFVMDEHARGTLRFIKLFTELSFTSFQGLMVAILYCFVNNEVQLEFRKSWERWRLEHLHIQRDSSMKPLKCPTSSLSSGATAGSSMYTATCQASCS
GLP1R cytotox: cytotoxic in the GLP-1 receptor inverse agonist counter-screen. HEK293 cAMP-luciferase reporter cells, luminescence, 24 h. Potency, µM (titrated, usually from 38.3 µM), for inactives: at the top dose activity change, negative = inhibition, hits mostly inhibitors. 410,000 compounds, 0.13% hits. AID 624418;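 further: loss of luciferase light is scored as toxicity; potency means the concentration at half of the fitted maximal effect; on the % scale 0 is the no-effect control and ±100 the full control effect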
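Seeding density was 200 cells/uL; after overnight-length (12 h) culture, 23 nL compounds went on for 24 h at 37 °C. Readout used a luciferase detection reagent, luminescence taken after 12 min at room temperature.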
GLP1R inv ag: GLP-1 receptor (human) inverse agonism. P43220. HEK293 GLP-1R CRE-luciferase, luminescence, 24 h; GLP-1R form is constitutively active. Potency, µM (doses to about 38.3 µM), for inactives: at the top dose activity change, negative = inhibition, hits mostly inhibitors. 410,000 compounds, 1.6% hits. AID 624417; further: potency means the concentration at half of the fitted maximal effect; on the % scale 0 is the no-effect control and ±100 the full control effect; nearly all actives have a fitted effect of over 55% in size
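Inverse agonism was detected as reduced cAMP-driven luciferase luminescence after 24 h compound treatment. The cells were HEK293 clones expressing constitutively active human GLP-1R with the reporter. Reporter-only and GPR119 cell lines served as counterscreen controls.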
* = called active by the depositor; ? = inconclusive; nt = not tested or not shown. Unless noted, the call rests on the fitted dose curve; in most records, active means well fitted curve in the direction sought with a large enough effect; inconclusive means small, poorly fitted or top-dose-only effect, or another doubt; inactive means no such curve, though single readings can be large; an effect the other way counts as inactive or inconclusive.

SMILES	LDHA inh	p53 reactivation	ClpP mod	GLP-1R agonist	GLP1R cytotox	GLP1R inv ag
O=C(N/N=C/c1ccccc1F)c1ccccc1OCc1ccccc1	1	10%	nt	21%	1%	7.9µM*
COc1ccc2nc3c(cc2c1)c(NC(=O)c1cccs1)nn3CC(C)C	8	20%	-20%	-22%	156%	8.9µM*
CC(NC(=O)CCc1c[nH]c2ccccc12)c1ccc(Cl)cc1 (configuration not stated)	7	nt	nt	nt	nt	nt
Cc1oc(-c2nc(C#N)c(NCc3ccccc3)o2)cc1S(=O)(=O)N(C)C	-6	nt	nt	nt	nt	nt
CCCCN=C1NN=C(c2ccc(C)c(C)c2)CS1	-4	19%	nt	7%	?	?
Cc1nn(-c2ccccc2)c2sc(C(=O)NCCN3CCOCC3)cc12	-2	-33%	28µM*	12%	71%	-21%
C[C@H]1CN([C@@H](C)CO)C(=O)Cc2cc(NC(=O)C3CC3)ccc2O[C@H]1CN(C)Cc1ccc(Oc2ccccc2)cc1	1	0%	-2%	-3%	-8%	10µM*
CCNC(=O)c1cnc2sc(N3CCCCCC3)nn2c1=O	1	nt	11µM*	nt	1%	7%
O=C(Nc1nccs1)c1cc(-c2ccccc2)nc2ccccc12	-5	-13%	-1%	2%	-4%	5µM*
CN(C)CCCN(Cc1ccccc1)C(=S)Nc1ccc(SC(F)F)cc1	-4	-3%	4%	15%	-25%	11µM*
CC1CCN(C(C(=O)Nc2ccc(C(C)C)cc2)c2ccc3c(c2)OCO3)CC1 (configuration not stated)	3	6%	2%	0%	-1%	4.5µM*
O=C(CN1CCN(C(=O)CCc2ncc(-c3ccc(F)cc3F)o2)CC1)Nc1ccccc1Cl	-15	nt	nt	nt	nt	nt
Cc1oc(-c2ccccc2)nc1CC(=O)Nc1ccc(OCC(F)(F)F)cc1	1	nt	nt	nt	nt	nt
O=C(NC(c1ccc(Cl)cc1)c1ccsc1)C1CCN(Cc2ccc(Oc3ccccc3)cc2)CC1 (configuration not stated)	-9	nt	-1%	2%	-24%	10µM*
c1ccc2c(c1)CCN(c1nc(CN3CCOCC3)nc3sc4c(c13)CCCC4)C2	-4	-12%	-2%	21%	4%	8.9µM*
COc1cc(NC(=O)C(c2ccccc2)c2ccccc2)c(C(=O)O)cc1OC	0	20%	-7%	10%	1%	23%
Cc1cc(OCCN2CC(C)OC(C)C2)ccc1[N+](=O)[O-] (configuration not stated)	-16	-6%	2%	7%	-11%	-2%
CCN(CCNCC(O)COCc1ccc(Cl)cc1)c1cccc(C)c1 (configuration not stated)	?	-5%	nt	0%	?	10µM*
CCc1nc(C)ccc1OCC(=O)NCCCN(C)C	-33*	23%	2%	0%	1%	8%
COc1ccccc1N1CCN(C2CCCCC2NS(=O)(=O)c2ccccc2)CC1 (configuration not stated)	-1	-4%	0%	-5%	0%	10µM*
Cc1ccccc1C(=O)Nc1ccc(Br)cn1	2	45%	1%	0%	3%	-24%
Cc1c(C(=O)OCC(=O)N2CCC(C)CC2)oc2ccccc12	-5	10%	-19%	22%	6%	?
COc1ccc(N2CCN(CCCNC(=O)Cn3c(-c4cccs4)cc4ccccc43)CC2)cc1	1	nt	4%	nt	-4%	?
COc1cccc(/C=N/NC(=O)c2ccoc2C)c1O	3	?	-2%	3%	-41%	1.3µM*
COc1cccc(C2C(C#N)=C(C)NC3=C2C(=O)CC(C)(C)C3)c1 (configuration not stated)	-2	-6%	25µM*	1%	52%	-5%
SMILES	LDHA inh	p53 reactivation	ClpP mod	GLP-1R agonist	GLP1R cytotox	GLP1R inv ag
COc1ccc(/C=C/C(=O)N(CC(C)C)CC(C)C)cc1Br	8	-5%	-3%	16%	-2%	11µM*
Cn1c(SCC(=O)NC2CC2)nnc1-c1cccs1	1	35µM*	-4%	-1%	-6%	4%
CC(C)NC(=O)N(C)C[C@H]1Oc2c(NS(=O)(=O)c3cn(C)cn3)cccc2C(=O)N([C@H](C)CO)C[C@@H]1C	-3	-2%	-1%	-5%	12%	14%
COc1cc(-c2nc(-c3ccccc3)c(-c3cc([N+](=O)[O-])ccc3C)[nH]2)cc(OC)c1OC	2	-9%	1%	-4%	-26%	?
Cc1ccc2nc(N3C(=O)CNC3=S)sc2c1	-11	5%	nt	11%	?	?
CCOC(=O)c1cc2c(=O)n3ccccc3nc2n(Cc2ccco2)c1=NC(=O)c1ccccc1Br	4	nt	4%	nt	324%	13%
CCOC(=O)N1CCN(c2nc(-c3ccco3)cc(C(F)(F)F)n2)CC1	-1	3%	3%	3%	-11%	-5%
COc1ccc(C(=O)N2c3cc4c(cc3C(C)=CC2(C)C)OCO4)cc1	-2	-1%	?	-16%	8%	7.9µM*
CCc1ccc(NC(=S)NC(=O)c2c(-c3ccccc3Cl)noc2C)cc1	-8	4%	nt	11%	-7%	10µM*
CC(=O)c1ccc(OCCCC(=O)Nc2cc(Cl)ccc2-n2cncn2)cc1	-8	-2%	-1%	3%	-1%	14%
Cc1ccccc1-c1nc(CS(=O)(=O)CC(=O)NCCCN2CCCC2)c(C)o1	1	5%	-1%	6%	3%	-6%
Cc1ccc(-c2nc(CS(=O)(=O)CC(=O)N3CCN(c4ccccc4)CC3)c(C)o2)cc1	3	nt	-3%	nt	-10%	?
C#CCSc1nc(-c2cccs2)ccc1C#N	-10	21%	32µM*	6%	-2%	21%
COc1ccc2oc(C(=O)OCC(=O)NC(C)c3ccccc3)c(C)c2c1 (configuration not stated)	1	11%	3%	13%	3%	-2%
